Records with an inconclusive call do not appear. Entries that show only a call come without a potency. Activity calls are given as the source filed them. The call rests on the fitted dose curve; in most records, active means well fitted inhibition curve with a large enough effect in the repeat runs; inconclusive means weak or mixed curves; inactive means no such curve, though single readings can be large or run the other way.
Potency means the concentration at half of the fitted maximal effect.

This test can be described thus: qHTS assay to identify small molecule antagonists of the thyroid receptor (TR) signaling pathway (AID 743065). Further: nearly all actives have a fitted effect of over 55% in size. The note with it: GH3.TRE-Luc, T3-stimulated luciferase inhibition, 23.5 h; series mostly up to 70.3 µM. From the text: U.S. Tox21 Program National Center for Advancing Translational Sciences [NCATS] NIH Chemical Genomics Center [NCGC] U.S. Environmental Protection Agency [EPA] National Institutes of Environmental Health Sciences [NIEHS] National Toxicology Program [NTP] U.S. Food and Drug Administration [FDA] Tox21 Assay Overview: Thyroid receptor (TR), a nuclear hormone receptor, plays an important role in development, proliferation, differentiation, metabolism, brain function, and cardiovascular system. […] To profile the Tox21 10K compound library in TR signaling, a cell-based GH3-TRE-Luc assay (GH3.TRE-Luc cell line, developed by the laboratory of Dr. Albertinka J. Murk, Wageningen University) was used to measure the inhibition of TR. GH3 (rat pituitary tumor) cells stably expressing a TR activity sensor consisting of two TR response elements and a luciferase reporter gene.
Tox21 Assay Protocol Summary: GH3.TRE-Luc cells were dispensed at 1500 cells/4 uL/well into 1536-well white solid bottom plates using a Multidrop Combi dispenser (Thermo Fisher Scientific Inc., Waltham, MA). After the assay plates were incubated at 37 C for 4 hours, 23 nL of library compound or DMSO controls was transferred to the assay plates by a pintool station (Kalypsys, San Diego, CA), followed by addition of 1 ul of T3 (1 nM, final concentration in the wells) to stimulate TR transactivation. The assay plates were incubated at 37 C for 23.5 h, and then 1 uL of CellTiter-Fluor reagent (Promega, Madision, WI) of measuring cytotoxicity was added to each well using a Bioraptr Flying Reagent Dispenser (FRD) workstation (Beckman Coulter, Indianapolis, IN, USA). The plates were incubated at 37 C and 5% CO2 for additional 30 min, and fluorescence intensity was measured by a ViewLux plate reader (PerkinElmer, Shelton, CT). For measuring luciferase reporter gene activity, 4 uL of ONE-Glo Luciferase Assay reagent (Promega) was added to each well using a Bioraptr FRD (Beckman Coulter), followed by 30 min incubation at room temperature. The luminescence intensity of plates was recorded by a ViewLux plate reader (PerkinElmer, Shelton, CT).
(In general: In qHTS, concentration-response curves come from the screen itself.)
On to `CC(C)(O)C(=O)O`, for which the Potency result was “inactive”.

For `CC(C)(C)c1ccc(CCC=O)cc1`, the Potency result was “inactive”.

In the case of `CCCCOC(=O)C(C)Oc1ccc(Oc2ccc(C(F)(F)F)cn2)cc1` (stereo not given), the Potency entry is “inactive”.

For the molecule `O=C(Nc1ccc2c(c1)Cc1ccccc1-2)C(F)(F)F`, the Potency result was “inactive”.

On to `SCCOCCOCCS`, for which the Potency result was “inactive”.

`Cc1ccc2ccccc2c1[N+](=O)[O-]`: the Potency result is “inactive”.

For the molecule `CC(C)CC(C)(C)C`, the Potency result is “inactive”.

For the molecule `COc1ccc(C(=O)c2ccc(C)cc2)c(O)c1`, the Potency result was “inactive”.

Take `O=C1OC(=O)C2CC=CCC12` (stereo not given): the Potency entry was “inactive”.

As to `N#CCCCC(C#N)CCC#N` (stereo not given), the Potency entry is “inactive”.

Take `O=C1CCCN1CCO`: the Potency result is “inactive”.

On to `O=C(Cl)c1ccc(F)c(Cl)c1`, for which the Potency entry is “inactive”.

On to `FC1(F)C(F)(F)C(F)(F)C2(F)C(F)(C1(F)F)C(F)(F)C(F)(F)C1(F)C(F)(F)C(F)(F)C(F)(F)C(F)(F)C12F` (stereo not given), for which the Potency result is “inactive”.

As to `C[C@@H](O)[C@H]1C(=O)N2C(C(=O)O)=C(S[C@@H]3CN[C@H](CNS(N)(=O)=O)C3)[C@H](C)[C@H]12`, the Potency result was “inactive”.

Regarding `Cc1cc(C)c(C)c(O)c1`, the Potency entry is “inactive”.

With `Cc1c(Cl)cccc1Nc1ccccc1C(=O)O`, the Potency was 13.3 µM (active).

In the case of `OCCCO`, the Potency entry is “inactive”.

In the case of `CCn1nc(Cc2ccccc2)cc1C1CCN(C[C@H]2C[C@H](N(C)[C@@H](C(=O)O)C(C)C)C[C@@H]2c2cccc(F)c2)CC1`, the Potency was 61.1 µM (active).

As to `C=C[Si]1(C)O[Si](C)(C=C)O[Si](C)(C=C)O[Si](C)(C=C)O1` (stereo not given), the Potency entry was “inactive”.

As for `O=C(O)c1ccccc1-n1cc(C(=O)O)c(=O)c2cc(Nc3c(F)cc(F)cc3Cl)c(Cl)cc21`, the Potency result was “inactive”.

For the molecule `CCCCCCCCCCCCCCCCN`, the Potency result was “inactive”.

Regarding `CC1=C(C)C(=O)C(C(CCCCCC(=O)O)c2ccccc2)=C(C)C1=O` (stereo not given), the Potency entry is “inactive”.

For `C=CCCC`, the Potency result is “inactive”.

Take `O=C(Nc1ccccc1)c1cc([N+](=O)[O-])ccc1Cl`: the Potency is 61.1 µM (active).

For the molecule `O=C(O)c1cc(C(=O)O)c(C(=O)O)cc1C(=O)O`, the Potency entry was “inactive”.

`S=c1[nH][nH]c(=S)s1`: the Potency result is “inactive”.

Take `C1CCN(CN2CCCCC2)CC1`: the Potency entry was “inactive”.

`CCc1c(C)[nH]c2c1C(=O)C(CN1CCOCC1)CC2` (stereo not given): the Potency result was “inactive”.

For the molecule `NC(=O)c1ccccc1`, the Potency result was “inactive”.

Regarding `CC1(C)CC(=O)CC(C)(C)N1`, the Potency result was “inactive”.

Regarding `COC(=O)c1cc(Cl)ccc1[N+](=O)[O-]`, the Potency entry was “inactive”.

As for `O=C(O)c1ccccc1[N+](=O)[O-]`, the Potency result is “inactive”.

`c1ccc(CN(Cc2ccccc2)Cc2ccccc2)cc1`: the Potency result was “inactive”.

On to `c1ccc(CCNc2nc(-c3ccccc3)cs2)cc1`, for which the Potency entry was “inactive”.

`OCCc1ccncc1`: the Potency result is “inactive”.

On to `CC1(C)C(=O)NC(=O)N1CO`, for which the Potency entry was “inactive”.

For the molecule `CC(C)(C(=O)O)c1ccc(C(O)CCCN2CCC(C(O)(c3ccccc3)c3ccccc3)CC2)cc1` (stereo not given), the Potency result was “inactive”.

Regarding `Nc1ccccc1Nc1ccccc1`, the Potency was 12.2 µM (active).

In the case of `CC(=O)c1ccc(Cl)c(Cl)c1Cl`, the Potency entry is “inactive”.

In the case of `CCCCCCCCS`, the Potency result was “inactive”.

The values above are taken from PubChem BioAssay (Tox21).
